The whole screen tested about 300,000 compounds, of which about 37,000 (12%) were called active. The full list was thinned out, with actives kept by preference. Unmarked numbers belong to inactive results. Cut-off read from the data, not from the text of the source: active = max response mostly above about 13% (no sharp cut-off); inactive = mostly below about 14%.

This assay is described as follows: Cycloheximide Counterscreen for Small Molecule Inhibitors of Shiga Toxin. Note: read at 38.3 µM for the half of the compounds with a filed dose; 0% is about no effect. The conditions noted are these: cell reporter, cycloheximide protein synthesis inhibition counterscreen; active compounds read high.
For the molecule `COc1ccc(NC(=O)c2sc(N3CCOCC3)nc2-c2ccccc2)c(OC)c1`, the max response is -2.89%.

Regarding `Cc1ccccc1Nc1nc(N)nc(CN2CCN(c3ccccn3)CC2)n1`, the max response was 0.552%.

In the case of `O=C(c1cc(COc2cccc(C(F)(F)F)c2)on1)N1CCSCC1`, the max response is -0.615%.

As to `CCN(CC(=O)Nc1ccc(C)c(S(=O)(=O)N(C)C)c1)Cc1ccccc1`, the max response was 10.7%.

On to `CC(C)(CNC(=O)Cc1ccc(Cl)cc1Cl)N1CCOCC1`, for which the max response was -3.1%.

`COc1ccc(S(=O)(=O)Nc2ccc3oc(C)c(C(C)=O)c3c2)cc1`: the max response is -0.324%.

On to `COc1cccc(CNc2ncc(-c3ccccc3)n2C)c1`, for which the max response was 23.9% (active).

As for `COc1ccc(N2CCN(C(=O)C3CCN(C(=O)c4ccccc4Cl)CC3)CC2)cc1`, the max response is 0.346%.

For the molecule `CC(=O)Nc1ccc(N2CCOCC2)c(C(=O)Nc2cccc(C)c2)c1`, the max response was -4.06%.

With `COc1cccc(Nc2nc(N)c([N+](=O)[O-])c(NCc3ccco3)n2)c1`, the max response is 19.4% (active).

Regarding `CCc1nn(CCCC(=O)NC(C)c2ccccc2)c(=O)c2cc3occc3n12` (configuration not stated), the max response was 10.1%.

As for `CCOc1ccccc1NC(=O)COc1ccc(S(=O)(=O)N2CCCC2)cc1`, the max response is -2.13%.

For the molecule `Cc1cc(OCCCC(=O)NCCN2C(=O)S/C(=C\c3cccnc3)C2=O)ccc1Cl`, the max response was -1.74%.

As to `CCCn1c(C)cc(C(=O)COC(=O)c2c(C)nn(-c3ccccc3)c2C)c1C`, the max response was 32.3% (active).

Consider `COc1ccc(OCC(=O)NNC(=O)c2cccc(C)c2)cc1`, for which the max response was -1.89%.

With `CCN1/C(=C/C(=S)Nc2ccccc2)Sc2ccccc21`, the max response is 44.5% (active).

For `CCN(CC)c1ccc(C(=O)N/N=C(\C)c2cccc(OC)c2)cc1`, the max response is -2.4%.

With `Brc1ccccc1CN1CCC(Cc2ccccc2)CC1`, the max response was -0.443%.

As to `Cc1cc(N2CCN(c3ccc(F)cc3)CC2)n2ncnc2n1`, the max response was 1.63%.

With `Cc1cccc(N2CCC(NCc3c(C(=O)N4CCCCC4)nc4c(C)cccn34)CC2)c1`, the max response was -4.59%.

Take `Cc1ccc(-c2cc(C(=O)N/N=C/C=C/c3ccco3)c3ccccc3n2)cc1C`: the max response was 26.2%.

Regarding `Cc1cccc(C(=O)Nc2ccc(Oc3cnccn3)cc2)c1`, the max response is 22.6% (active).

In the case of `COc1ccc(CCNc2cc(C)nc3c(-c4ccc(Cl)cc4)c(C)nn23)cc1OC`, the max response is -1.95%.

`CCN(CC)CCN(C(=O)c1ccc(N2C(=O)CCC2=O)cc1)c1nc2cc3c(cc2s1)OCO3`: the max response was 14.3%.

`Cc1ccc(S(=O)(=O)NNC(=O)/C=C/c2cccc(F)c2)cc1`: the max response was -1.72%.

As to `COc1ccc(C(=O)NNC(=S)NC(=O)c2ccccc2)cc1`, the max response is 8.67%.

With `C/C(=N\NC(=O)COc1c(C)cccc1C)c1cccs1`, the max response is 6.57%.

With `O=C(C1CCCO1)N(c1ccc(F)cc1)C1C=CS(=O)(=O)C1` (configuration not stated), the max response was -9.85%.

As for `CC(=O)Cc1nsc(NC(=O)c2csc3c2CCCC3)n1`, the max response was 16.6% (active).

In the case of `CCC(C)(C)n1nnnc1CN1CCN(c2nc3ccc(C)cc3cc2C#N)CC1`, the max response was -1.82%.

Regarding `CCN(CC)c1ccc(NC(=O)c2ccc(Cl)nc2)cc1`, the max response was 16.7% (active).

Take `Cn1c(=O)oc2cc(S(=O)(=O)NCCC(=O)NCc3ccccc3Cl)ccc21`: the max response is -6.54%.

As for `O=C(O)c1ccccc1C(=O)Nc1nc(-c2ccccc2)cs1`, the max response is -3.4%.

In the case of `c1ccc(-n2ncc3c(N4CCCC4)ncnc32)cc1`, the max response was 8.89%.

On to `O=C(CCCN1C(=O)/C(=C/c2cccs2)SC1=S)Nc1ccc(O)cc1`, for which the max response was 8.82%.

Consider `CCc1nc(Nc2ccc(NC(C)=O)cc2)c2oc3ccccc3c2n1`, for which the max response is -3.08%.

Take `Cc1ccc(NC(=O)Cn2nnc(C(=O)NCc3ccco3)c2N)c(C)c1`: the max response is 9.89%.

On to `CCn1c(=O)c(C(=O)NCc2ccc3c(c2)OCO3)c(O)c2ccccc21`, for which the max response is -2.8%.

Regarding `CC1=C/C(=N\S(=O)(=O)c2ccccc2)C(C(C)C)=CC1=O`, the max response is -2.83%.

With `COc1ccc(NC(=O)c2c(C)oc3c2CCCC3)cc1`, the max response was 23.1% (active).

Consider `C/C(=N/NC(=O)c1ccc(Br)o1)c1ccc(C)o1`, for which the max response was 78.1% (active).

In the case of `Cc1ccc(N2CCN(c3ccc(C)cc3)C2c2ccccn2)cc1`, the max response is 21.8% (active).

As for `O=C(NC(=O)c1ccccc1N1CCCCC1)Nc1ccc(Br)cc1`, the max response was -3.48%.

As to `COc1cccc(NC(=S)NCc2ccccn2)c1`, the max response was 72.3% (active).

Turning to `O=C(O)c1cc([N+](=O)[O-])c(Nc2cccc3ccccc23)c([N+](=O)[O-])c1`, the max response was -2.68%.

Consider `COc1cccc(NC(=O)CN(C)CC(=O)Nc2ccc3c(c2)CCC3)c1`, for which the max response was 4.53%.

In the case of `CCOc1cc(/C=C2/C(=N)N3OC(C)=CC3=NC2=O)ccc1OC`, the max response is 4.64%.

For the molecule `Cc1cccc(OCC(=O)NCCNC(=O)c2cccnc2)c1`, the max response is -6.99%.

For `COc1cc(CC(=O)N/N=C/c2ccccc2)c([N+](=O)[O-])cc1OC`, the max response was 16.2%.

Regarding `O=C(c1ccc2nc(N3CCOCC3)sc2c1)N1CCN(c2ccc(Cl)cc2)CC1`, the max response was 1.7%.

`CCC(=O)Nc1ccc2c(c1)nc(CCN1CCN(c3ccccn3)CC1)n2C`: the max response was -2.39%.

In the case of `COc1ccccc1OCCOc1ccc(/C=N/n2cnnc2)cc1`, the max response was -5.27%.

Regarding `CCn1c(C)c(C)c2cc(C(=O)N3CCN(c4cccc(C)c4C)CC3)ccc21`, the max response was -3.95%.

For the molecule `COc1ccc2c3c(c(=O)oc2c1OCC(=O)C(C)(C)C)CCCC3`, the max response was 35% (active).

`CCNc1nc(Oc2ccc(C(=O)OC)cc2)nc(N2CCOCC2)n1`: the max response is -3.34%.

For `O=C(Nc1ccccc1)N1CCN(C(=O)Nc2ccccc2)CC1`, the max response is -0.439%.

For the molecule `CN1CCC(=O)N([C@H](CO)Cc2ccccc2)CC1`, the max response is 1.38%.

As for `CC(C)CNc1ncnc2c1cnn2Cc1ccc(Cl)cc1`, the max response was -1.18%.

With `Cc1ccc(NC(=S)Nc2ccc(F)cc2)cc1`, the max response is 8.11% (active).

As to `COc1ccc(N(CC(=O)NCC2CCCO2)C(=O)CCC(=O)Nc2nccs2)c(OC)c1` (configuration not stated), the max response is -4%.

For `O=C(NC1CC1)c1cccc(Br)c1`, the max response is -2.43%.

Turning to `COC(=O)C(NC(C)=O)(Nc1nc2c(s1)CCCC2)C(F)(F)F` (configuration not stated), the max response was -2.42%.

As to `CCOC(=O)c1c(NC(=O)c2ccc(S(=O)(=O)N(C)CC3CCCO3)cc2)sc2c1CC(C)(C)NC2(C)C` (configuration not stated), the max response is -4.44%.

For the molecule `CN(C)c1ccnc(Nc2ccc(F)cc2)c1C#N`, the max response was -1.37%.

As to `Cc1cc(CNCc2c(C(=O)N(C)Cc3ccccc3)nc3ccccn23)nn1C`, the max response was 1.54%.

`CN1CCN(CCCCOc2ccccc2-c2ccccc2)CC1`: the max response was -2.52%.

With `C=CCn1cc(C(=O)NCc2ccc(Cl)cc2)c(=O)c2cc(S(=O)(=O)N(CC)CC)ccc21`, the max response was -6.07%.

Take `CC(=O)Oc1cc2c(C(=O)NCCN3CCOCC3)c(C)oc2c2ccccc12`: the max response was 23.5% (active).

Take `CC(C)CNC(=O)c1cc(-c2ccc(Br)cc2)on1`: the max response was 36% (active).

As to `COC(=O)C1=C(C)N(c2ccc(C)cc2)/C(=C/c2ccc(O)cc2)C1=O`, the max response is -3.37%.

As for `Cc1cc(C)cc(NC(=S)NCc2ccc(F)cc2)c1`, the max response is -3.19%.

For `Cc1ccc(C)c(NS(=O)(=O)c2cc(Br)cnc2N)c1`, the max response is -1.97%.

For the molecule `CCCCN(Cc1ccccc1)C(=O)C1CCN(Cc2sccc2C)CC1`, the max response was -5%.

In the case of `Cc1cc(C)cc(N(CC(=O)NC2CCCC2)C(=O)CCC(=O)Nc2nccs2)c1`, the max response was -5.07%.

Consider `CC1(c2ccc3ccccc3c2)NC(=O)NC1=O` (configuration not stated), for which the max response was 1.06%.

Consider `Cc1cccc(C)c1-n1c(C)cc(/C=C2\C(=O)NN(c3ccccc3)C2=O)c1C`, for which the max response is -1.17%.

In the case of `O=C(O)c1cccc(N2C(=O)Nc3ccccc3N2O)c1`, the max response is 24.6% (active).

In the case of `COc1ccc(C(=O)NC(=S)N2CCCCC2c2cccnc2)cc1OC` (configuration not stated), the max response was 1.6%.

Take `COc1ccc([N+](=O)[O-])cc1NCC(=O)c1ccc(C)cc1`: the max response was 20.4%.

In the case of `COc1cccc(C(=O)NC(=O)Nc2nc(C)cc(C(F)(F)F)n2)c1`, the max response was -1.67%.

For `O=C(N/N=C/c1ccc(O)c2ccccc12)c1cccnc1`, the max response is 15.4%.

In the case of `Cc1cc(N/C=C\C(=O)c2ccc(Cl)c(Cl)c2)no1`, the max response was 11.9% (active).

Regarding `CCOc1ccc(C(CC(=O)O)NC(=O)Cc2ccccc2)cc1OC` (configuration not stated), the max response was -1.44%.

As for `CSc1ccc(C(=O)C2CCCN(C(=O)c3ccc(C)nc3)C2)cc1` (configuration not stated), the max response was -0.923%.

On to `Cc1ccnc(Nc2nc3ccccc3s2)n1`, for which the max response was 55.1% (active).

As for `Cc1ccc(N)cc1-n1c(C)ccc1C`, the max response was 23.9% (active).

In the case of `COCCN1C(=O)C(=O)/C(=C(/O)c2ccc(S(=O)(=O)N3CCCCC3)cc2)C1c1ccc(OC)c(OC)c1` (configuration not stated), the max response was -1.21%.

On to `Nc1nc(SC23CC4CC(CC(C4)C2)C3)ns1`, for which the max response is -2.92%.

For the molecule `O=C(N/N=C/c1ccc(OC(=O)c2ccccc2Cl)cc1)c1ccc(O)cc1`, the max response is -3.06%.

For the molecule `COc1ccc2c(c1OC)C(=O)OC2Nc1nc(-c2ccccc2)cs1` (configuration not stated), the max response was 38.5% (active).

For the molecule `COc1ccccc1C(=O)Nc1ccnn1C1CCN(C(=O)C(C)(C)C)CC1`, the max response was 2.22%.

In the case of `Cn1c(SCC(=O)N2CCCc3ccccc32)nc2ccccc2c1=O`, the max response was -3.04%.

Take `COc1ccccc1CNC(=O)c1cc(=O)c2ccccc2o1`: the max response is 28.7%.

In the case of `CN(C(=O)CSc1nnnn1-c1ccccc1)C1CCCCC1`, the max response was 17.1% (active).

Regarding `CCOc1ccc(NC(=O)CCS(=O)(=O)c2ccc3c(c2)CCCN3C(=O)CC)cc1`, the max response is -2.69%.

For `CCN(CC)c1ccc(C(=O)N/N=C/c2ccc(N3CCOCC3)cc2)cc1`, the max response is -3.32%.

For `Cc1cc(N2CCCC2)n2nc(C)c(-c3ccccc3)c2n1`, the max response was 6.19%.

For the origin of these results see PubChem BioAssay AID2314 (National Center for Advancing Translational Sciences (NCATS), 2010).
